The text below walks through data of PubChem BioAssay (NCATS).

The target in experiment [1] is Metallo-beta-lactamase type 2 (Klebsiella pneumoniae) (UniProt C7C422). The experiment in a line: qHTS to identify inhibitors of the New Delhi Metallo-beta-lactamase (NDM): assay validation screen against the NCATS LOPAC Collection (AID 1794843). Also: potency is read from the fitted curve at half-maximal effect. The procedure, abridged:
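Enzyme 2 nM final, 50 mM HEPES pH 7.0, 1 uM ZnSO4, 0.01% Tween20; cpds in DMSO, preincub w/ enzyme; + nitrocefin (50 uM stock); A485 at plateau; no-enzyme column as blank.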
A general note: In qHTS, concentration-response curves come from the screen itself.

For experiment [2], the target named is Glutathione peroxidase 1 (Homo sapiens) (UniProt P07203). The experiment in a line: Primary qHTS Assay for Inhibitors of Recombinant Selenoprotein Glutathione Peroxidase 1 (GPX1) (AID 1845191). Also: nearly all actives have a fitted effect of over 65% in size. The procedure, abridged:
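GPX1 10 nM, GR 100 nM, GSH 1 mM, NADPH 0.5 mM, CHP 0.5 mM (final). 30-min cpd preincubation, RT. Ex340/Em450 read t=0, t=15 min.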

The target in experiment [3] is Phospholipid hydroperoxide glutathione peroxidase GPX4 (Homo sapiens) (UniProt P36969). Put plainly: Primary qHTS Assay for Inhibitors of Recombinant Selenoprotein Glutathione Peroxidase 4 (GPX4) (AID 1845192). Also: nearly all actives have a fitted effect of over 65% in size. The procedure, abridged: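 qHTS, GR-coupled: GPX4 200 nM + cpd 30 min RT → GSH 1 mM, NADPH 0.5 mM, GR 100 nM → CHP 0.5 mM start; fluor 340/450 at t0 and t15 min; no-enzyme wells as control.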

Experiment [4] in a line: Viability counterscreen for antagonist of constitutive androstane receptor (CAR) against the NCATS DSHEA and TCM libraries (AID 1794837).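 Also: compound exposure lasted 24 h before viability reading.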 Summed up: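 Cell viability, CellTiter-Fluor, Ex/Em 405/540 nm, 1 h at 37C. HepG2-CYP2B6-hCAR, 2,500 cells/well; cpds + CITCO 48 uM final (antagonist mode), 24 h, 37C/5% CO2.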
(In general: The purpose of a counterscreen is to sort out artefacts and off-target activity.)

Experiment [5] is described as follows: Viability counterscreen for agonist of constitutive androstane receptor (CAR) against the NCATS DSHEA and TCM libraries (AID 1794838).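 Also: HepG2 cells with CYP2B6 reporter and hCAR plus 0.75 µM PK11195 antagonist.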 Summed up:
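Viability by CellTiter-Fluor fluorescence, 405/540 nm, after 1 h at 37C. HepG2-CYP2B6-hCAR cells were exposed 24 h to test substances in presence of 0.75 uM PK11195 (final).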

For experiment [6], the target named is Nuclear receptor subfamily 1 group I member 3 (Homo sapiens) (UniProt Q14994). Put plainly: Primary qHTS for agonist of constitutive androstane receptor (CAR) against the NCATS DSHEA and TCM libraries (AID 1794839).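 Also: HepG2 cells expressing human CAR with a CYP2B6 reporter plus PK11195 antagonist; luciferase reporter luminescence read with ONE-Glo.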 The source says:
National Center for Advancing Translational Sciences (NCATS), Rockville, MD
National Institute of Health (NIH), Bethesda, Maryland
Dietary Supplements and Natural Products have minor oversight of their safety and efficacy. We assembled a collection of Dietary Supplements and Natural Products (DSNP) as well as Traditional Chinese Medicinal (TCM) Plant extracts, which were screened against an in vitro panel of assays, including a liver cytochrome p450 enzyme panel, CAR/PXR signaling pathways, and P-gp transporter assays, to assess their activity. This pipeline facilitated the interrogation of Natural Product-Drug Interaction (NaPDI) through prominent metabolizing pathways. In addition, we compared the activity profiles of the DSNP/TCM substances with those of an approved drug collection. Many of the approved drugs have well-annotated mechanisms of action (MOA) while the MOAs for most of the DSNP and TCM samples remain unknown. […] Overall, we highlight four significant bioactivity profiles (measured by p-values) as examples of this prediction. […]
8; Detector 1; Fluorescence intensity; ViewLux plate reader (excitation 405 nm, emission 540 nm). […]
11; Detector 2; Luminescence intensity; ViewLux. […]
8. Fluorescence intensity (Ex/Em = 405 nm/540 nm) is obtained using the ViewLux plate reader to determine cell viability. […]
10. Luminescence intensity is read using the ViewLux detector. […]

The nature of experiment [7]: HepG2 viability counterscreen (readout 2: ATP content) against the NCATS DSHEA and TCM libraries (AID 1794840). Summed up:
(§1)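 1,000 HepG2 cells/well, 4 h attach; compounds ~24 h, 37C/5% CO2. Readout 1: GF-AFC 25 uM final, 30 min, fluorescence 380/510 nm. Readout 2: CellTiter-Glo, 30 min RT, luminescence.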

Experiment [8] is described as follows: HepG2 viability counterscreen (readout 1: protease activity) against the NCATS DSHEA and TCM libraries (AID 1794841).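 Also: cells exposed to compounds for about 24 h before the protease read.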 Summed up: as §1

Structures are written as SMILES. Results filed as inconclusive are left out. Calls of active or inactive are those of the source. Calls follow the shape of the dose curve; as a rule, active = well fitted curve in the direction sought with a large enough effect; inconclusive = small, poorly fitted or top-dose-only effect, or another doubt; inactive = no such curve, though single readings can be large; an effect the other way counts as inactive or inconclusive.

Sequence of Phospholipid hydroperoxide glutathione peroxidase GPX4 (Homo sapiens) (P36969 whole entry, looked up): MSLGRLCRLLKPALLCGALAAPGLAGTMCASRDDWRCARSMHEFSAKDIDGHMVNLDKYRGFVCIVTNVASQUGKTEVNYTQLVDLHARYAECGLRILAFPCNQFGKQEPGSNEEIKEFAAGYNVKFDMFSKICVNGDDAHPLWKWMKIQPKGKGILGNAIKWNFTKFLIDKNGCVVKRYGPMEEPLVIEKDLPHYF
Sequence of Glutathione peroxidase 1 (Homo sapiens) (P07203 whole entry, looked up): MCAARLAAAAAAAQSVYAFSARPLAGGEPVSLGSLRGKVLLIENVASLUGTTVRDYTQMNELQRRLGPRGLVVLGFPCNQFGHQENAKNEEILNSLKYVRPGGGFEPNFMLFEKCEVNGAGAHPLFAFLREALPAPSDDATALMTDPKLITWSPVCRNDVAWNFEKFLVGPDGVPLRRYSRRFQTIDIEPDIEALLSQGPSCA
Sequence of Metallo-beta-lactamase type 2 (Klebsiella pneumoniae) (C7C422 whole entry, looked up): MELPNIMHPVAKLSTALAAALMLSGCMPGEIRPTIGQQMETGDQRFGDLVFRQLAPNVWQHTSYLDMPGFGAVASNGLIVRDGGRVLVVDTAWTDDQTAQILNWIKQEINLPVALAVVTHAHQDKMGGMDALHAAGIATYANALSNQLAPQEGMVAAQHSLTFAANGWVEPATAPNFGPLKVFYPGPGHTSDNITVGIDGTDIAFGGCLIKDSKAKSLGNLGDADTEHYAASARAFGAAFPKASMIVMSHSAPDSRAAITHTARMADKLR
Sequence of Nuclear receptor subfamily 1 group I member 3 (Homo sapiens) (Q14994 whole entry, looked up): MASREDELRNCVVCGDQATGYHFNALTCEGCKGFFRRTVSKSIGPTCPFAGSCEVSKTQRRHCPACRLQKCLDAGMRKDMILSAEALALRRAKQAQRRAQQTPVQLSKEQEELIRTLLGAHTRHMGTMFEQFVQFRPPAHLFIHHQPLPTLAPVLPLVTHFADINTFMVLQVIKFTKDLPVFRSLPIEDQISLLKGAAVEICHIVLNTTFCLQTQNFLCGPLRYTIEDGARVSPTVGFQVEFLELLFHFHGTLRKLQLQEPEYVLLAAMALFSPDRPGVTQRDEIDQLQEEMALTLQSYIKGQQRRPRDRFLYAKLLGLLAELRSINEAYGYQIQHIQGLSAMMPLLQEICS

Take `NC(N)=NC(=O)c1nc(Cl)c(N2CCCCCC2)nc1N`: the Potency entry in experiment [1], in experiment [2] and in experiment [3] was “inactive” each time.
In the case of `O=C1NC(=O)c2c1c(-c1ccccc1)cc1[nH]c3ccc(O)cc3c21`, the Potency result in experiment [1], in experiment [2] and in experiment [3] was “inactive” each time.
Turning to `Nc1nc(Nc2ccccc2)nc2c1ncn2[C@@H]1O[C@H](CO)[C@@H](O)[C@H]1O`, the Potency entry in experiment [1], in experiment [2] and in experiment [3] was “inactive” each time.
On to `CC(C)NC[C@H](O)COc1cccc2[nH]ccc12`, for which the Potency result in experiment [1], in experiment [2] and in experiment [3] was “inactive” in each case.
In the case of `C=CC(N)CCC(=O)O` (stereo not given), the Potency result in experiment [1], in experiment [2] and in experiment [3] was “inactive” each time.
As for `O=C(O)c1cc(O)c(O)c(O)c1`, the call in experiment [4], in experiment [5], in experiment [6], in experiment [7] and in experiment [8] was inactive. Also, the Potency entry in experiment [3] was “inactive”.
`N[C@H](CCCP(=O)(O)O)C(=O)O`: the Potency result in experiment [1], in experiment [2] and in experiment [3] was “inactive” throughout.
As to `COc1cc(C(O)CO)ccc1OS(=O)(=O)O` (stereo not given), the Potency result in experiment [1], in experiment [2] and in experiment [3] was “inactive” each time.
On to `NCCCCC(=O)O`, for which the Potency entry in experiment [1], in experiment [2] and in experiment [3] was “inactive” throughout.
Take `CN1C2CCC1CC(OC(=O)C(O)c1ccccc1)C2` (stereo not given): the Potency entry in experiment [1], in experiment [2] and in experiment [3] was “inactive” throughout.
Take `CCCCCCCCCCCCCCCCCC(=O)O`: the molecule was classed as inactive in experiment [7] and in experiment [8]. Moreover, the Potency entry in experiment [2] and in experiment [3] was “inactive” throughout.
Turning to `O=C(O)CC[C@@H](C(=O)O)N1C(=O)c2ccccc2C1=O`, the Potency result in experiment [1], in experiment [2] and in experiment [3] was “inactive” throughout.
In the case of `CCCC(CCC)C(=O)OC1CC2CCC(C1)[N+]2(C)C` (stereo not given), the Potency entry in experiment [1], in experiment [2] and in experiment [3] was “inactive” in each case.
As for `Cc1cc(NC(=O)Nc2ccc3c(ccn3C)c2)sn1`, the Potency entry in experiment [1], in experiment [2] and in experiment [3] was “inactive” each time.
For `COc1ccc(NC(=O)/C=C/c2ccc(Cl)cc2)cc1`, the Potency result in experiment [1], in experiment [2] and in experiment [3] was “inactive” in each case.
As to `CC(C)c1cccc(C(C)C)c1N1C(=O)c2ccc(O)cc2C1=O`, the Potency entry in experiment [1], in experiment [2] and in experiment [3] was “inactive” throughout.
As to `COc1ccc(/C=C/c2nc(NCCCN(C)C)c3ccccc3n2)cc1`, the Potency result in experiment [1], in experiment [2] and in experiment [3] was “inactive” throughout.
Consider `CN1CC(=O)N/C1=N/C(=O)Nc1cccc(Cl)c1`, for which the Potency result in experiment [1], in experiment [2] and in experiment [3] was “inactive” in each case.
As for `O=c1cc(-c2ccccc2)oc2c(O)c(O)ccc12`, the Potency result in experiment [1], in experiment [2] and in experiment [3] was “inactive” throughout.
In the case of `O=C(c1ccc(Cl)cc1)N1CCN(c2ccc([N+](=O)[O-])c3ncccc23)CC1`, the Potency result in experiment [1], in experiment [2] and in experiment [3] was “inactive” each time.
`C[N+]1(C)C2CC(OC(=O)[C@H](CO)c3ccccc3)CC1C1OC12` (stereo not given in full): the Potency result in experiment [1], in experiment [2] and in experiment [3] was “inactive” throughout.
Take `CN(C)C(N)=NCCC[C@H](N)C(=O)O`: the Potency entry in experiment [1], in experiment [2] and in experiment [3] was “inactive” each time.
On to `COc1ccc2c(c1)CCC1C2CC[C@@]2(C)C1CC[C@@H]2NCCCCCCN1C(=O)CCC1=O` (stereo not given in full), for which the Potency entry in experiment [1], in experiment [2] and in experiment [3] was “inactive” throughout.
`CNC(=O)[C@H]1O[C@@H](n2cnc3c(NCc4ccc(N)cc4)ncnc32)[C@H](O)[C@@H]1O`: the Potency result in experiment [1], in experiment [2] and in experiment [3] was “inactive” each time.
Turning to `O=C(CCSCc1ccco1)NNC(=O)N1Cc2ccccc2Oc2ccc(Cl)cc21`, the Potency result in experiment [1], in experiment [2] and in experiment [3] was “inactive” each time.
In the case of `Nc1nc(OCC2CCCCC2)c2[nH]cnc2n1`, the Potency result in experiment [1], in experiment [2] and in experiment [3] was “inactive” throughout.
Consider `c1cnc2c(c1)ccc1cccnc12`, for which, in experiment [1], the Potency is 20 µM (active). The Potency entry in experiment [2] and in experiment [3] was “inactive” throughout.
`CC(=O)SCC[N+](C)(C)C`: the Potency result in experiment [1], in experiment [2] and in experiment [3] was “inactive” each time.
On to `CN(C)c1ccc(/C=C2\C(=O)Nc3ccccc32)cc1`, for which the Potency result in experiment [1], in experiment [2] and in experiment [3] was “inactive” in each case.
On to `CC(C)(NS(=O)(=O)c1ccc(Oc2ccc(F)cc2)cc1)C(=O)NO`, for which the Potency result in experiment [1], in experiment [2] and in experiment [3] was “inactive” each time.
Take `CN1CCc2ccccc2Cc2[nH]c3ccccc3c2CC1`: the Potency result in experiment [1], in experiment [2] and in experiment [3] was “inactive” in each case.
`C[S+](CC[C@H](N)C(=O)O)C[C@H]1O[C@@H](n2cnc3c(N)ncnc32)[C@H](O)[C@@H]1O` (stereo not given in full): the outcome in experiment [4], in experiment [5], in experiment [7] and in experiment [8] was inactive.
Take `Cc1ccc(S(=O)(=O)/C=C/C#N)cc1`: the Potency result in experiment [1], in experiment [2] and in experiment [3] was “inactive” each time.
Consider `CN[C@H](CC(C)C)C(=O)N[C@H]1C(=O)N[C@@H](CC(N)=O)C(=O)N[C@H]2C(=O)N[C@H]3C(=O)N[C@H](C(=O)N[C@H](C(=O)O)c4cc(O)cc(O)c4-c4cc3ccc4O)[C@H](O)c3ccc(c(Cl)c3)Oc3cc2cc(c3O[C@@H]2O[C@H](CO)[C@@H](O)[C@H](O)[C@H]2O[C@H]2C[C@](C)(N)[C@H](O)[C@H](C)O2)Oc2ccc(cc2Cl)[C@H]1O`, for which the Potency result in experiment [1], in experiment [2] and in experiment [3] was “inactive” in each case.
Take `NCCCCCCCCCCN`: the Potency entry in experiment [1], in experiment [2] and in experiment [3] was “inactive” throughout.
For the molecule `O=P(O)(O)C(Cl)(Cl)P(=O)(O)O`, the Potency result in experiment [1], in experiment [2] and in experiment [3] was “inactive” each time.
With `O=C1NC(=O)/C(=C/c2ccc3nccnc3c2)S1`, the Potency result in experiment [1], in experiment [2] and in experiment [3] was “inactive” in each case.
In the case of `CCCCC#Cc1nc(NC)c2ncn([C@@H]3O[C@H](CO)[C@@H](O)[C@H]3O)c2n1`, the Potency entry in experiment [1], in experiment [2] and in experiment [3] was “inactive” throughout.
For `N=c1ccn2c(n1)O[C@H]1[C@H](O)[C@@H](CO)O[C@H]12`, the Potency entry in experiment [1], in experiment [2] and in experiment [3] was “inactive” in each case.
Consider `CN1CCc2cccc3c2C1Cc1ccc(O)c(O)c1-3` (stereo not given), for which the Potency entry in experiment [1], in experiment [2] and in experiment [3] was “inactive” in each case.
